USP17 inh: inhibitors of human USP17 deubiquitinase; A8MUK1; hit rate 6.5% among 47,000; purified USP17, Ub-rhodamine cleavage fluorescence, 3 h; inhibition, % at 50 µM
Target sequence (A8MUK1 whole entry, looked up): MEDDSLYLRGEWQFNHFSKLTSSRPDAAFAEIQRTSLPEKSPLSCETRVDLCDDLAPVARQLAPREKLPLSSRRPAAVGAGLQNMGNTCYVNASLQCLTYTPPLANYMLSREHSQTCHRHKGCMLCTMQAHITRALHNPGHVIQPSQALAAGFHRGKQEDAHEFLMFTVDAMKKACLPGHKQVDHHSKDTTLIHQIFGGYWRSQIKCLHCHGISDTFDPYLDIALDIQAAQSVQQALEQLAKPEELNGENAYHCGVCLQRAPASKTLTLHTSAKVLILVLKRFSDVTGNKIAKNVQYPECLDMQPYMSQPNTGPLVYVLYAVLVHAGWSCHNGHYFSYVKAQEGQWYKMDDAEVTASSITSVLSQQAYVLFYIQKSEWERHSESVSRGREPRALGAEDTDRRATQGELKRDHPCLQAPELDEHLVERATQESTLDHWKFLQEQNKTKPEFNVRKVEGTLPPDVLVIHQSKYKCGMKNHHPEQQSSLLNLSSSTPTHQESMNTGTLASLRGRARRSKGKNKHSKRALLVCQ
USP30 block: inhibitors of human USP30 deubiquitinase | Q70CQ3 | purified USP30, Ub-rhodamine cleavage fluorescence | inhibition, % at 25 µM | hit rate 5.3% among 47,000 | AID 1645860
USP28 inh: blocks human USP28 ubiquitin-rhodamine cleavage; AID 1645857; hit rate 3% among 47,000; inhibition, % at 25 µM; Q96RU2; purified USP28, Ub-rhodamine cleavage fluorescence, 30 min
OTUD3 inh: inhibitors of human OTUD3 deubiquitinase | purified OTUD3, Ub-rhodamine fluorescence, 2 h | inhibition, % at 25 µM | hit rate 0.7% among 47,000 | AID 1645858
* marks the source's active call; other numbers are inactive results; / = not tested or not shown. Rows were chosen to be rich in hits. Some 12% of all compounds tested hit in one or more screens of this group. No stated cut-off is given here; in the data, active means inhibition above about 30%; inactive means the rest.

SMILES | USP17 inh | USP30 block | USP28 inh | OTUD3 inh
CC(C)NC(=O)C1CCN(c2ccc(SCC(=O)Nc3ccccc3Cl)nn2)CC1 | 5.0 | 34.3* | 0.4 | 0.3
Cc1ccc(C(=O)Nc2ncn(CC(=O)Nc3ccccc3)n2)cc1 | 24.6 | 41.2* | 20.7 | 5.0
CN1C(=O)[C@H](Cc2ccccc2)N(C)C(=O)[C@@H]2[C@H]1CCN2C(=O)NC1CC1 | 0.3 | -9.5 | -8.0 | -5.6
Cc1ccccc1NC(=O)N1CC(C(=O)NC2CCCC2)C2(CCOCC2)C1 (stereo unspecified) | 1.7 | 5.2 | -3.0 | -4.5
c1cc2c(cc1-c1noc(C3CCC3)n1)ncn2CCN1CCCCC1 | -11.2 | -52.3 | -16.0 | -12.2
Fc1ccc(-c2nc(-c3cnccn3)no2)c(Cl)c1 | 19.3 | 35.8* | 12.1 | 0.1
O=C(NCc1ccccc1Cl)c1ccc(CS(=O)c2ccccc2)o1 (stereo unspecified) | -0.2 | -0.8 | -6.2 | -2.5
CCc1cc(=O)n(CC(=O)NCc2ccc(C)cc2)c(N2CCOCC2)n1 | 9.0 | 9.0 | 0.6 | 9.3
CCN1CCN(c2ncc3c(=O)n(CCc4ccccc4)ccc3n2)CC1 | 25.5 | 39.0* | 11.5 | 17.2
O=C(Cn1c(=O)n(Cc2ccc3c(c2)OCO3)c(=O)c2ncccc21)c1ccccc1 | 6.3 | 53.8* | 14.9 | 2.3
CC1CCN(S(=O)(=O)c2cn(CC(=O)Nc3cccc(-c4ccno4)c3)cn2)CC1 | 49.7* | -24.6 | -11.4 | -5.7
COc1ccc(C(=O)NCC2OCCc3ccccc32)c(OC)c1 (stereo unspecified) | 4.5 | 13.8 | 3.7 | 8.0
Cn1c(NC(=O)c2cccc(Br)c2)c(-c2ccc(Cl)cc2)c(=O)c2ccccc21 | 40.7* | -37.4 | -24.4 | -7.7
Cc1ccc(C)c(S(=O)(=O)Nc2ccc(C(=O)NCc3ccccc3)cc2)c1 | -17.1 | -5.9 | -17.4 | 1.8
CC1(C)CC(=O)c2cnc(NC(=O)c3ccco3)nc2C1 | 6.1 | 8.9 | -1.2 | 2.4
COc1ccccc1NS(=O)(=O)c1ccc(C(=O)NCc2ccc(S(N)(=O)=O)cc2)cc1 | 13.8 | 9.8 | 16.4 | 7.7
Cc1cc(C(=O)COc2ncnc3sccc23)c(C)n1CC1COc2ccccc2O1 (stereo unspecified) | / | -120.2 | -28.8 | -39.0
O=C(c1cnc2[nH][nH]c(=O)c2c1)c1cc(Cl)cc(Cl)c1O | 88.8* | 45.7* | 55.4* | 71.2*
O=C(Cn1cc(SCc2ccccc2Cl)c2ccccc21)N1CCCC1 | 32.0* | 13.6 | 22.5 | 9.5
CCCN1Cc2cccc(C(=O)NCCc3ccccc3)c2C1=O | 0.0 | 8.4 | 30.6* | 5.3
O=C(O)c1ccccc1C(=O)Nc1ccc(SC(C(=O)Nc2cccc(Cl)c2)c2ccccc2)cc1 (stereo unspecified) | 51.3* | 17.2 | 33.8* | 28.4
O=c1c(-c2nc(C3CC3)no2)cccn1Cc1c(F)cccc1Cl | 4.1 | 23.5 | 85.4* | 2.3
CC(C)CC1NC(=O)C2CCCN2C1=O (stereo unspecified) | 70.9* | 18.4 | 50.6* | 33.3*
Cc1ccccc1C(=O)Nc1onc2c1CCCC2 | -4.6 | -2.2 | 3.4 | -0.6
COc1ccc(-c2cc3n(c(=N)c2C#N)CCc2cc(OC)c(OC)cc2-3)cc1 | -80.1 | -315.8 | -79.8 | -83.6
SMILES | USP17 inh | USP30 block | USP28 inh | OTUD3 inh
O=C(Nc1cc(S(=O)(=O)N2CCCCC2)ccc1N1CCCCC1)c1ccc2c(c1)OCCO2 | -3.0 | 21.0 | 10.2 | 9.7
CSc1nc2ncc3c(=O)n(CCc4ccccc4)ccc3n2n1 | 62.2* | 44.1* | 7.7 | 19.7
CC(=O)N1CCC(c2c(C(=O)N(C)Cc3c(C)nn(C)c3C)sc3ccccc23)C1 (stereo unspecified) | 0.9 | -0.1 | 1.1 | -2.3
COc1cc(Cn2nnc3ccccc32)cc(Br)c1O | 7.8 | -8.0 | 38.2* | 8.5
O=C(Cn1c(=O)n(Cc2ccc3c(c2)OCO3)c(=O)c2ncccc21)c1ccc(Cl)cc1 | 4.8 | 62.4* | -8.4 | 0.9
Cc1ccc(NC(=O)c2cc(=O)n(C)c3c2c(=O)n(C)c(=O)n3C)cc1C | 43.6* | -0.8 | 6.9 | 15.5
O=C(Cc1ccccc1)N1CCc2nc(C(=O)N3CCCC3)sc2CC1 | 14.2 | 23.9 | 13.7 | 16.2
O=C(c1cnco1)N1CCCC(c2ncc(Cc3cccc(F)c3)o2)C1 (stereo unspecified) | 5.4 | 11.4 | 7.5 | 17.3
Cc1cc(C)c(COc2ccc3c(c2C)OC(C)(C)CC3=O)c(C)c1 | 21.4 | 30.1* | 11.9 | 14.6
Cc1ccc(NC(=O)c2cccc(-n3cnnc3)n2)cc1 | 3.7 | / | / | 2.9
COc1cccc(-c2nc3n(n2)C(c2ccncc2)C(C(N)=O)=C(C)N3)c1 (stereo unspecified) | -1.4 | 30.1* | 3.6 | 4.5
O=C(Nc1ccc(S(=O)(=O)N2CCCCC2)cc1)c1ccccn1 | 75.2* | / | / | 4.2
O=C(Cn1c(=O)n(CCCC(=O)NC2CCCC2)c(=O)c2cc(Cl)ccc21)Nc1cccc(F)c1 | 3.3 | 37.4* | -0.8 | -1.7
Cc1nc(N2CCN(C)CC2)ncc1C(=O)NCc1ccc2c(c1)OCO2 | -4.2 | 3.3 | 2.7 | 6.7
Cc1cccc(CNC(=O)c2ccc(-c3nnc(-c4cccc(C)c4)o3)cc2)c1 | 81.6* | 6.6 | -1.7 | -2.2
Cc1nc(-c2ccc(Cl)cc2)oc1C(=O)Nc1ccc(Cl)cc1 | -1.8 | -7.1 | -0.4 | -2.4
CCn1ccc2c(cc(C(=O)Nc3cccc(F)c3)n2C)c1=O | 38.8* | 12.5 | 42.8* | -4.0
CC(C)CCn1c(=O)c2ccccc2n2c(CCC(=O)NCc3ccccc3Cl)nnc12 | -0.6 | -11.8 | -4.7 | -0.4
CC1CCN(C(=O)Nc2ccc3ccccc3c2)Cc2nc3ccccc3n21 (stereo unspecified) | 28.0 | 33.2* | 7.2 | -13.6
COc1ccc(-c2nc3c4c(ncn3n2)Oc2c(c(C)nn2-c2ccccc2)C4c2ccc(OC)c(OC)c2)cc1 (stereo unspecified) | 15.4 | -2.7 | -6.0 | 0.7
CN1CCN(c2ncnc3c2c(C(=O)N2CCCC2)c2ccccn23)CC1 | -24.3 | -131.0 | -36.8 | -27.8
CCCc1nc2sc3c(NC4CCCCC4)ncnc3c2c2c1CCC2 | 11.6 | 23.0 | 74.8* | 5.4
O=C(c1ccc2c(c1)N(Cc1ccc(F)cc1)C(=O)c1ccccc1S2=O)N1CCN(c2ccccn2)CC1 (stereo unspecified) | 16.1 | 39.5* | 25.7 | -0.8
CN(C(=O)COc1ccc(-n2cnnn2)cc1)C(c1ccccc1)c1ccccc1 | 13.2 | 35.6* | 18.0 | 0.4
Cc1sc(NC(=O)CNc2ccccc2)nc1-c1ccc2c(c1)CCN2C(=O)C1CCCCC1 | 47.2* | -2.2 | 10.4 | -2.0
Cc1cccc(CNC2=NCCNC23CCN(S(=O)(=O)c2ccc(F)cc2)CC3)c1 | -10.2 | -11.4 | -16.6 | -4.6
O=C(Nc1cccc(OCc2cc(=O)n3ccccc3n2)c1)Nc1ccccc1Cl | 0.4 | -96.1 | -33.9 | -14.2
Cc1cc(C)c(C)c(Oc2coc3cc(O)ccc3c2=O)c1 | 6.3 | 7.1 | 33.8* | 6.0
Cc1ccc(-c2nc(Cn3cnc4ccccc4c3=O)cs2)cc1 | 37.3* | 57.9* | 33.1* | 21.9
CCN(CC)C(=O)c1sc(NC(=O)c2cc(-c3ccccc3Cl)nc3ccccc23)c(C(N)=O)c1C | 13.5 | 5.2 | 4.5 | -14.2
